Measured values: article PMC4336329 (PLoS ONE, 2015)
The whole screen tested about 310,000 compounds, of which about 14,000 (4.5%) showed an effect of 50% or more. Effects have a minus sign here. Many of the other results were omitted from the sample, so strong results are more common in it than they were.

molecular target: human ether-à-go-go-related gene (hERG) potassium channel (human, UniProt Q12809); assay: primary screen, population patch clamp on CHO cells stably expressing hERG; higher = less effect of the substance
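Further: peak tail current of the secondary pulse compared with the same well before compound.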

Chain of human ether-à-go-go-related gene (hERG) potassium channel (Q12809 whole entry, looked up): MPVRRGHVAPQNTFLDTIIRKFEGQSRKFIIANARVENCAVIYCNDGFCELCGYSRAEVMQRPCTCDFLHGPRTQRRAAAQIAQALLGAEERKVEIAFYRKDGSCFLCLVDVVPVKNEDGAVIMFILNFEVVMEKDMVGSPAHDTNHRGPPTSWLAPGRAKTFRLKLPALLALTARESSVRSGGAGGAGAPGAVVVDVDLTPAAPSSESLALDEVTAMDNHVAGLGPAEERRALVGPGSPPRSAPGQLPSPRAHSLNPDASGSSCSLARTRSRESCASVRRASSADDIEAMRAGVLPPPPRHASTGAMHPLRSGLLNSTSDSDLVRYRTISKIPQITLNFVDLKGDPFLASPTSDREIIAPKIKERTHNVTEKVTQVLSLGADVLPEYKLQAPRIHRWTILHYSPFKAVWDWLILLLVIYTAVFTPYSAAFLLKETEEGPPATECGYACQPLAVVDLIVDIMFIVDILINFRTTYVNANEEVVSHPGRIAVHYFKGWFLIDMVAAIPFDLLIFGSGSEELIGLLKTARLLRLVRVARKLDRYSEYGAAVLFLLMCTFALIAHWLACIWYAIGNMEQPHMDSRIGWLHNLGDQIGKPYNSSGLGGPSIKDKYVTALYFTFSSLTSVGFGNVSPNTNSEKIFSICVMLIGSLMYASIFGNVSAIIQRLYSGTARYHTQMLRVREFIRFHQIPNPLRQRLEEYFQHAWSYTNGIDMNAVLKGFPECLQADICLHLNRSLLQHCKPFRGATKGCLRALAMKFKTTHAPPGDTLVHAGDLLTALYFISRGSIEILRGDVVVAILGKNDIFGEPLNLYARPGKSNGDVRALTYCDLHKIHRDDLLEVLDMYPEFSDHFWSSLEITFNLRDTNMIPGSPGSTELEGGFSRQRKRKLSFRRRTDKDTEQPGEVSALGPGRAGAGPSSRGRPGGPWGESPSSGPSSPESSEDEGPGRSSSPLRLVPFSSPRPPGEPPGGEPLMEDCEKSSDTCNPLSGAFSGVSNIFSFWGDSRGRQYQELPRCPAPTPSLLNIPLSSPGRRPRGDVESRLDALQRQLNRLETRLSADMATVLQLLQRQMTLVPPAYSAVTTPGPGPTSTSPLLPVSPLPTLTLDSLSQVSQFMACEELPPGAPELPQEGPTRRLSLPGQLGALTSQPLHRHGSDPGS

Structure (SMILES)	hERG current change (%, negative = inhibition) at 10uM [%]
Nc1nnc(SCC(=O)NC2CCCCCCC2)s1	16.9
CN1C2CCC1CC(OC(=O)c1ccc([N+](=O)[O-])cc1)C2 (stereo not drawn)	-67.9
COc1ccc(NC(=O)CN2CC(c3ccccc3)CC2=O)cc1OC (stereo not drawn)	8.33
COC(=O)C1=CNC=C(C(=O)OC)C1c1ccc(Cl)cc1	-8.91
CC(C)N(CCNC(=O)c1oc(=O)c2ccccc2c1-c1ccccc1)Cc1ccco1	-67.9
O=C1CC(=O)N(CCc2ccc(F)cc2)C(=O)N1	9.33
Cc1cccc(CCN=c2c([N+](=O)[O-])nn(-c3ccccc3)n2O)c1	-15.5
O=C(COC(=O)CNC(=O)c1ccccc1F)NCC(F)(F)F	9.36
CCN(CC)CCNc1nc2c(c(=O)n(C)c(=O)n2C)n1C/C=C(/C)Cl	-58.9
O=C(O)C1CSC(CCc2ccccc2)N1 (stereo not drawn)	14
CCCCN(CCCC)C(=O)CN(C)S(=O)(=O)c1ccc2c(c1)n(C)c(=O)c(=O)n2C	-37
Cc1ccc(-c2nnc(N3CCCCC3)c3ccccc23)cc1	-11.2
COc1ccc(C(=O)CCC(=O)N2CCN(c3ccccc3)CC2)cc1	-9.62
Cc1ccccc1C(=O)c1cccn1CC(=O)NCCN1CCN(c2cccc(C)c2C)CC1	-69.5
Cc1sc2nc(CN3CCOCC3)nc(N3CCC(C(N)=O)CC3)c2c1C	5.73
COc1ccccc1-n1cnc2cc(NCc3ccco3)ccc21	-20.7
CC(C)NCc1nnc(-c2ccc(Cl)cc2)o1	15.9
Cc1ccc(S(=O)(=O)N2CCN(CC(=O)N/N=C\c3ccncc3)CC2)cc1	-66.8
CCOc1ccccc1C(=O)Nc1ccc(NC(=O)c2ccccc2)cc1	12.7
CCN1C(=O)CC(N2CCN(c3ccc(Cl)cc3)CC2)C1=O (stereo not drawn)	-14
COc1ccccc1N1CCN(C(=O)c2cc(=O)c3cc(C)ccc3o2)CC1	-50.7
C[C@]12CCC(=O)C=C1CCC1C2CC[C@@]2(C)C1CC[C@@]2(O)CC#N (stereo partly drawn)	-59.8
CCC(C)NC(=O)C1CCN(CCCc2ccccc2)CC1.O=C(O)C(=O)O (stereo not drawn)	-1.26

Structure (SMILES)	hERG current change (%, negative = inhibition) at 10uM [%]
O=C(CN1C(=O)C2CC=CCC2C1=O)N1CCN(c2ccc([N+](=O)[O-])cc2)CC1 (stereo not drawn)	-71.6
O=C(Cc1ccccc1)Nc1ccc(SC(F)F)cc1	-29.7
CC1CCN(S(=O)(=O)c2ccc(NC(=O)CSc3ncccc3C(=O)O)cc2)CC1	7.31
O=C1CC(c2cccnc2)=NN1c1ccc(Cl)cc1Cl	12.1
O=C(O)Cn1nc(C(F)(F)F)c2c1CCC2	20.4
Cc1ccc(N2CCN(C(=O)c3nn(C)c4c3CS(=O)(=O)c3ccccc3-4)CC2)c(C)c1	-3
CCCC(c1nnnn1CCc1ccccc1)N1CCN(C(=O)c2ccco2)CC1 (stereo not drawn)	-49.3
N#Cc1cc([N+](=O)[O-])ccc1NCCc1ccccn1	-18.4
Cc1nc(Cc2nnc(SCC(=O)N3CCN(c4ccc(F)cc4)CC3)o2)cs1	-50.9
CC(Oc1ccc2oc(-c3ccccc3)c(C(=O)O)c2c1)C(=O)O (stereo not drawn)	14.7
O=C(COC(=O)C1CCN(S(=O)(=O)c2cccc3cccnc23)CC1)c1ccccc1	7.23
O=C(c1ccccc1)N1N=C(c2ccccc2)CC1c1ccccc1[N+](=O)[O-] (stereo not drawn)	13.4
COc1cc(C2NC(=O)NC(c3ccccc3)=C2C(C)=O)ccc1OCC#N (stereo not drawn)	-8.43
CCn1nccc1C(=O)Nc1nc2ccccc2n1CCN1CCCCC1	-39.8
CCOC(=O)c1sc(N(Cc2ccccc2)C(=O)CN2C(=O)CN(C)C2=O)nc1C	-59
Cc1cc(C)n(-c2nc3c(c(=O)[nH]c(=O)n3C)n2CC(O)COc2ccccc2C)n1 (stereo not drawn)	-31.9
CC(C)(C)NC(=S)NNC(=O)[C@H]1C[C@@H]1c1ccccc1	11
COc1ccc(Nc2nc(-c3cc4cccc(OC)c4oc3=O)cs2)cc1	11.6
O=C(CCC1CCN(Cc2ccc(Cl)cc2)CC1)NC1CC1	-65.9
Cc1nn(C(C)C(=O)NCCN2CCCCCC2)c(=O)c2nn(-c3ccccc3)c(C)c12 (stereo not drawn)	21.6
Cc1ccc(S(=O)(=O)N(CC(=O)NCc2ccco2)Cc2ccc(F)cc2)cc1	-67.1
Cc1ccc(CCNC(=O)C(C)n2nc(C)c3c(C)n(-c4ccccc4)nc3c2=O)cc1 (stereo not drawn)	-36.3
CCCCn1c(=N)n(CC(O)COc2ccc(C)cc2)c2ccccc21.Cl (stereo not drawn)	-81.8

Structure (SMILES)	hERG current change (%, negative = inhibition) at 10uM [%]
COc1ccc(N(C(=O)Cn2nnc(-c3ccccc3F)n2)C(C(=O)NCC2CCCO2)c2ccc(Cl)cc2)cc1 (stereo not drawn)	22.6
COc1ccc(CN2CCCC(C(=O)c3ccc(Cl)cc3)C2)cc1Cn1cncn1 (stereo not drawn)	-78
S=C1NCCOCCOCCNC(=S)N2CCOCCOCCN1CCOCCOCC2	5.22
OCc1nnc2c3ccccc3c(-c3ccccc3)nn12	-4.77
COc1ccc(CN2CCCC(N3CCc4ccccc4C3)C2)c(O)c1 (stereo not drawn)	-60.1
CCC(=O)Nc1ccc2c(c1)nc(CCN1CCN(c3ccccc3)CC1)n2C	-33.5
COc1cccc(C(=O)C2CCCN(Cc3ccc(OC)c(Cn4cncn4)c3)C2)c1 (stereo not drawn)	-58.6
C=C[C@]1(C)C=C2CCC3[C@](C)(CCC[C@@]3(C)C(=O)O)C2CC1 (stereo partly drawn)	13.3
COc1ccc(C(C#N)c2ccc(Cl)nn2)cc1 (stereo not drawn)	-2.07
CC(=O)O[C@H]1CC[C@@]2(C)C(CCC3C2CC[C@]2(C)OC(=O)CCC32)C1 (stereo partly drawn)	-10.7
O=C(Nc1ccccc1)C(c1ccccc1)c1ccccc1	15.1
Cc1ccc(NC(=O)CCNS(=O)(=O)c2ccc3[nH]c(=O)oc3c2)cc1C	9.43
CCCCn1c(=O)n(Cc2cccc(F)c2)c(=O)c2c1ncn2Cc1ccco1	-14.7
CCC(C)Nc1nc2c(c(=O)n(C)c(=O)n2C)n1Cc1ccc(Cl)cc1 (stereo not drawn)	-7.45
Cc1onc(-c2ccccc2)c1C(=O)N1CCN(S(=O)(=O)c2ccc3c(c2)OCCO3)CC1	-17.2
CCCN1C2CCCC1CC(NC(=O)c1cccc([N+](=O)[O-])c1)C2 (stereo not drawn)	-36.8
COc1ccccc1OCC(=O)Nc1ccccc1C(=O)NC1CC1	-8.86
S=C(Cc1ccc(-c2ccccc2)cc1)N1CCOCC1	-11.9
COc1cccc(-n2nnc(S(=O)(=O)c3ccc(C)cc3)c2N)c1	10.5
Cc1ccc(CN2CC(C(=O)NCCC3=CCCCC3)CC2=O)cc1 (stereo not drawn)	-19.6
COc1cccc(NC(=O)CSc2nc3ccccc3n2C)c1	-16.5
Cc1cc(C)n2nc(C(=O)N/N=C/c3ccccc3C)nc2n1	4.85
CNC(=O)c1nc(C)n(-c2ccc([N+](=O)[O-])cc2)n1	-3.99

Structure (SMILES)	hERG current change (%, negative = inhibition) at 10uM [%]
O=C1c2ccccc2NC(c2cccc(F)c2)N1Cc1ccco1 (stereo not drawn)	-48.6
CCCN1CCC(=O)N([C@H](CSc2ccc(Br)cc2)c2ccccc2)CC1	-76.2
CCc1cccc(CC)c1NC(=O)c1cccc(S(=O)(=O)N2CCN(C)CC2)c1	-4.14
CCN1CCN(c2ccc(S(=O)(=O)N3CCCCC3)cc2NC(=O)/C=C/c2cc(OC)ccc2OC)CC1	-52.7
O=C1Nc2ccc(Br)cc2C(c2ccccc2Cl)=NC1O (stereo not drawn)	-48.6
COc1ccc(NC(=O)CN(C)Cc2cccs2)cc1Cl	-15.7
C[C@]12CCC(=O)C=C1CC[C@@H]1[C@@H]2CC[C@@]2(C)[C@H]1CC[C@]2(O)C(=O)CO	9.17
COC(=O)C1=C(C(=O)OC)[C@@H]2N(C)c3ccc(OC)cc3[C@@]23C[C@@H](C(=O)OC)N(C(=O)NC2CCCCC2)C3=N1	-26
CC1(C)CC(C(CC(=O)O)c2ccccc2)CCO1 (stereo not drawn)	28.9
COc1cccc(CSc2nc3nc(C)cc(C)n3n2)c1	-4.72
CCN(CC)S(=O)(=O)c1ccc(NC(=O)CNC2CCCCC2)cc1.O=C(O)C(=O)O	-7.08
CCN(CC)S(=O)(=O)c1cc(C(=O)O)ccc1Cl	11
CCN(CC)S(=O)(=O)c1ccc(NC(=O)CCN2C(=O)C3CC=CCC3C2=O)cc1 (stereo not drawn)	-30
Cc1cc(Nc2ccc(O)cc2)n2c(nc3ccccc32)c1C#N	16.6
COc1ccc2c(CC(=O)OCC(=O)c3ccc(F)cc3)coc2c1	6.5
COc1ccccc1NS(=O)(=O)c1cc(C(=O)NCC(c2ccco2)N2CCCCC2)ccc1C (stereo not drawn)	-48.6
COC(=O)c1c(NC(=O)C(C)C)sc2c1CCN(Cc1ccccc1)C2.Cl	-38.4
CC[C@H]1OC(=O)[C@H](C)[C@@H](O[C@H]2C[C@@](C)(OC)[C@@H](O)[C@H](C)O2)[C@H](C)[C@@H](O[C@@H]2O[C@H](C)C[C@H](N(C)C)[C@H]2O)[C@](C)(O)C[C@@H](C)CN(C)[C@H](C)[C@@H](O)[C@]1(C)O	1.55
CCC(C)Sc1nc2c(c(=O)[nH]c(=O)n2C)n1C (stereo not drawn)	-4.04
CCOC(=O)N1CCN(C(=O)C2CCN(S(=O)(=O)N3CCCC3)CC2)CC1	6.91
COc1ccc(CNC(=O)Nc2ccc([N+](=O)[O-])cc2)cc1	5.47
